Results from PubChem BioAssay AID588832 (Broad Institute, 2011).
Fewer than 10 of roughly 8,000 compounds were called active. No rule for the calls is given here. Only a sample is shown.

tested on: hedgehog, isoform A (Drosophila melanogaster); test: Hh protein inhibition, biochemical readout – plate reader, single concentration, primary screen (AID 588832); settings: Biochemical plate reader assay, at 30.3 µM, stronger effect = higher value;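 also: 0% = neutral control wells and 100% = positive control wells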

Row | Structure (SMILES) | inhibition
1 | CCOc1ccc(NC(=O)CSc2nc3ccccc3nc2N2CCOCC2)cc1 | 7.08% (inactive)
2 | COc1ccc2c(c1OC)C(=O)N1C2SC[C@H]1C(=O)NC1CCCCC1 (some centres undefined) | 4.89% (inactive)
3 | O=c1c(Cc2ccccc2O)c(O)nc2n1CCCS2 | 3.39% (inactive)
4 | O=C(Nc1ccc(F)cc1F)C1CCN(c2ncnc3c2sc2cccc(F)c23)CC1 | 7.02% (inactive)
5 | COc1ccc(N(C(=O)c2ccncc2)S(=O)(=O)c2ccc(OC)c(OC)c2)cc1 | 11.1% (inactive)
6 | CC1CCCN(C(c2ccccc2)c2sc3ncnn3c2O)C1 (centres undefined) | 5.06% (inactive)
7 | Cn1c(=O)c2c(SCc3ccccn3)nc(CC(C)(C)C)nc2n(C)c1=O | 4.58% (inactive)
8 | CSC1=NCCN1C(=O)c1ccc(S(=O)(=O)N2CCCC2)cc1 | -1.85% (inactive)
9 | CCOc1ccc(-n2c(SCC(=O)N3CCc4ccccc43)nnc2-c2c[nH]c3ccccc23)cc1 | 13.3% (inactive)
10 | CC1Cc2ccccc2N1C(=O)c1cnc2sccn2c1=O (centres undefined) | -0.943% (inactive)
11 | CCN1C(=O)c2ccccc2S(=O)c2ccc(C(=O)NCCCN3CCCC3=O)cc21 (centres undefined) | -4.3% (inactive)
12 | CC1CC(=O)c2c(cc3c(-c4c(O)cc(O)c5c(O)c6c(cc45)OC(C)CC6=O)c(O)cc(O)c3c2O)O1 (centres undefined) | 6.56% (inactive)
13 | CC(=O)O[C@H]1C(=O)[C@@]2(C)C([C@H](OC(=O)c3ccccc3)[C@]3(O)C[C@H](OC(=O)[C@H](O)[C@@H](NC(=O)c4ccccc4)c4ccccc4)C(C)=C1C3(C)C)[C@]1(OC(C)=O)CO[C@@H]1C[C@H]2O (some centres undefined) | 5.12% (inactive)
14 | CCc1cccc(NC2c3ccccc3C(=O)N2c2ccc(C)cn2)c1 (centres undefined) | 5.06% (inactive)
15 | Cc1ccc(NC(=S)NCc2ccc3[nH]c4c(c3c2)CCCC4)cc1 | 4.39% (inactive)
16 | O=C(CCC(=O)N1CCOc2ccccc21)N1CCOCC1 | 9.62% (inactive)
17 | CCOC(=O)C(C)n1cnc2c(nnn2-c2ccc(F)cc2)c1=O (centres undefined) | 7.02% (inactive)
18 | O=C(CCC(=O)N1CCOc2ccccc21)Nc1ccccc1Br | 6.78% (inactive)
19 | O=c1cc(-c2ccc(O)cc2)oc2c(-c3c(O)cc(O)c4c(=O)cc(-c5ccc(O)cc5)oc34)c(O)cc(O)c12 | 3.51% (inactive)
20 | O=C1C=CC2=C3c4cc(O)c(O)cc4CC3(O)COC2=C1O (centres undefined) | 70.4% (active)

Row | Structure (SMILES) | inhibition
21 | CCOc1ccc(C2CC(c3cccc(OC)c3)n3nc(N)nc3N2)cc1 (centres undefined) | 15% (inactive)
22 | CCOCCn1c(SCc2ccc(F)cc2)nc2c1c(=O)[nH]c(=O)n2C | -3.67% (inactive)
23 | C/C=C(/C)C(=O)OC1c2c(ccc3ccc(=O)oc23)OC(C)(C)C1OC(=O)/C(C)=C\C (centres undefined) | 5.23% (inactive)
24 | CCCn1c(CN2CCCCC2C)nc2c1c(=O)n(C)c(=O)n2C (centres undefined) | 3.57% (inactive)
25 | Cc1cc2cc(CNC(=O)c3ccc(S(=O)(=O)N4CCCCC4)cc3)ccc2[nH]1 | 5.36% (inactive)
26 | Cc1ccc(C)c(N2CCN(C(=O)c3ccc4c(=O)n5c(nc4c3)CCCCC5)CC2)c1 | -12.9% (inactive)
27 | Cc1ccc2c(c1)N(C(=O)CCC(=O)NCCCN1CCOCC1)CC(C)O2 (centres undefined) | 7.08% (inactive)
28 | COc1cc(OC)cc(C(=O)OCn2nnc3ccccc3c2=O)c1 | 0% (inactive)
29 | O=C(Nc1ccccc1)N1CCC(n2c(=O)[nH]c3ccccc32)CC1 | 11.9% (inactive)
30 | C[C@H](NC(=O)[C@H]1N2C(=O)c3ccccc3C2SC1(C)C)C(=O)N1CCC[C@H]1CO (some centres undefined) | 1.72% (inactive)
31 | Cc1cc2ccccc2n1CCNC(=O)C(C)C | 5.17% (inactive)
32 | CC(=O)Oc1cc2cccc(OC(C)=O)c(=O)c2c(OC(C)=O)c1OC(C)=O | 57.6% (active)
33 | CC(=O)c1ccc(NC(=O)C2CCCN2S(=O)(=O)c2ccc(C)cc2)cc1 (centres undefined) | 15.4% (inactive)
34 | CCCCC(NC(C)=O)c1nc2ccccc2[nH]1 (centres undefined) | 5.42% (inactive)
35 | Cn1c(=O)c2c(SC3CCCC3)nc(C3CC3)nc2n(C)c1=O | 9.74% (inactive)
36 | COc1ccc(-c2nc(CS(=O)CC(=O)NCCC3=CCCCC3)c(C)o2)cc1 (centres undefined) | 7.69% (inactive)
37 | Cc1ccc(S(=O)(=O)Nc2ccc(O)c3ncccc23)cc1 | 64.4% (active)
38 | Cc1ccc(C)c(NC(=O)CSc2nc3ccccc3nc2N2CCOCC2)c1 | 9.55% (inactive)
39 | C[C@@H]1Cc2c(O)c(O)cc(O)c2C(=O)O1 | 4.89% (inactive)
40 | Cc1noc(C)c1S(=O)(=O)N1CCN(C(c2ccccc2)c2ccc(Cl)cc2)CC1 (centres undefined) | 8.33% (inactive)

Row | Structure (SMILES) | inhibition
41 | CC1CCCN(S(=O)(=O)c2ccc3c(c2)C(C)(C)C(=O)N3C)C1 (centres undefined) | 20% (inactive)
42 | Cc1c(S(=O)(=O)Nc2cc(Cl)ccc2Cl)c(=O)n(C)c(=O)n1C | 5.23% (inactive)
43 | CCOc1ccc(NC(=O)c2cccc(NC3=NC4CS(=O)(=O)CC4S3)c2)cc1 (centres undefined) | 5.12% (inactive)
44 | Cc1cc2c(cc(C(=O)N3CCC(C(=O)N4CCCC4)CC3)n2Cc2c(F)cccc2Cl)o1 | 6.84% (inactive)
45 | CCN(Cc1ccccc1)S(=O)(=O)c1cc(C(=O)OC)n(C)c1 | 6.72% (inactive)
46 | CCOC(=O)c1ccc(NC(=O)COc2cc(=O)n(CC)c3ccccc23)cc1 | 4.17% (inactive)
47 | CC(NC(=O)c1ccc(NC2=NC3CS(=O)(=O)CC3S2)cc1)c1ccccc1 (centres undefined) | 5.06% (inactive)
48 | CCOC(=O)N1CCC(N2Cc3cccc(C(=O)N4CCN(C5CCCCC5)CC4)c3C2=O)CC1 | 5.77% (inactive)
49 | COc1ccc(Cc2nc(-c3ccc(Br)o3)no2)cc1OC | 33.3% (inactive)
50 | Cc1oc(-c2ccc(Cl)cc2)nc1CS(=O)CC(=O)NCc1cccs1 (centres undefined) | 5.23% (inactive)
51 | O=C(CN1CCOc2ccccc21)NC1CCCCCCC1 | 25% (inactive)
52 | C=C1CCCC2OC(CC3=CC4/C(C)=C/CC(C)CC(/C=C(\C)C(O)C5CC(O)C(O)C(CCC(O)/C=C/C(C)=C/CCC6=NCCC(C3)C64C)O5)OC(=O)CC3OC(C(O)C1)C(O)C3O)CC(O)C2O (centres undefined) | 5.17% (inactive)
53 | Cc1ccc(C(=O)NCCSc2c(C)[nH]c3ccccc23)cc1[N+](=O)[O-] | 3.51% (inactive)
54 | NC(=O)c1cccc2c1C(=O)N(C1CCCCC1)C2 | 6.78% (inactive)
55 | COc1cc(OC)c(NS(=O)(=O)c2coc(C(N)=O)c2)cc1Cl | 25% (inactive)
56 | Cn1c(C(=O)NCCN2CCc3ccccc3C2)cc2c(=O)n(C)c3ccccc3c21 | 20.8% (inactive)
57 | COc1cc2c(cc1OC)CN(C(=O)c1ccc3[nH]c(C)c(C)c3c1)CC2 | 8.74% (inactive)
58 | COc1ccc(-n2c(Cc3cccn3C)nnc2SCC(=O)Nc2ccccc2OC)cc1 | 5% (inactive)
59 | COC(=O)c1ccccc1NC(=O)C1CCCN(c2nnc(-n3cccc3)s2)C1 (centres undefined) | 0.909% (inactive)
